F-actin modifier: modifiers of F-actin cytoskeleton organization, primary screen, imaging, HUVEC, phalloidin staining, high-content imaging. actives 0.18% (n = 91,000). inhibition, % at 2 µM. HUVEC TNFa F-actin phalloidin imaging;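 active = inhibition above the batch mean plus 3 SD and confirmed as a hit by visual image inspection, cut at about 30% in these data, passing the limit was not always enough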
CYP2C9 act: human CYP2C9 activators, primary screen, biochemical, luminescence; recombinant CYP2C9, luciferin-H conversion; hits give high values; factor 1 = untreated enzyme, 0 = blocked; actives 1.4% (n = 96,000); activation factor at 5 µM; Cytochrome P450 2C9 (Homo sapiens), P11712;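 active = activation factor of 2 or more for CYP2C9 at a 5 µM dose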;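 note: 0 = sulfaphenazole-blocked wells and 1 = vehicle-only wells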
CYP2C19 inh: blockers of cytochrome P450 2C19 activity – biochemical, luminescence, ADME assay, primary screen; P33261; CYP2C19 Supersomes, luciferin-H EGE luminescence, 30 min; inhibition, % at 5 µM; actives 21% (n = 96,000); AID 778, 2007;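 active = CYP2C19 inhibition above a set limit at 5 µM in the primary screen, cut at about 50% in these data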;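 note: plate controls were negative control wells for no effect and 2.5 mM tranylcypromine positive control for full effect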
Target sequence (P33261 whole entry, looked up): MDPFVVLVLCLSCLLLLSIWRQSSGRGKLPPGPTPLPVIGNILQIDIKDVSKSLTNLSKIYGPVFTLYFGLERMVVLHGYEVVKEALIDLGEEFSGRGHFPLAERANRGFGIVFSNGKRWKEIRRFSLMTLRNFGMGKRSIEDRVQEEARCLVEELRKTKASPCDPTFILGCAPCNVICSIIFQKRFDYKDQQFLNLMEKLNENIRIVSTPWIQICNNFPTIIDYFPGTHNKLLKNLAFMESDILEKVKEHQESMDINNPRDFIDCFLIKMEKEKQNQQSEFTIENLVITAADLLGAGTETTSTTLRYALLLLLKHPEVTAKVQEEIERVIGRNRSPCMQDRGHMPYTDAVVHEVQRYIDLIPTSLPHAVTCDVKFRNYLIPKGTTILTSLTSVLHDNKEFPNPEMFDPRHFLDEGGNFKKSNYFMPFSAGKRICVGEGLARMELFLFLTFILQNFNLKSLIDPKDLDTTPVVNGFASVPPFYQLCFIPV
CYP2C19 activ: human CYP2C19 activators, primary screen, biochemical, luminescence | activation factor at 5 µM | recombinant CYP2C19, luciferin-H EGE luminescence; hits give high values; 0 = fully inhibited enzyme, 1 = untreated enzyme | 96,000 tested, under 10 active | Cytochrome P450 2C19 (Homo sapiens), P33261;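 active = activation factor of at least 2 at 5 µM in the primary screen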;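 note: 0 = wells with 2.5 mM tranylcypromine and 1 = vehicle-only wells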
CYP2C9 inhib: blockers of cytochrome P450 2C9 activity – biochemical, luminescence, ADME assay, primary screen; CYP2C9 Supersomes, luciferin-H conversion; actives 20% (n = 96,000); P11712; inhibition, % at 5 µM;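 active = blocking of liver enzyme CYP2C9 beyond about 50% at 5 µM, limit read from the data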
E-sel TNF inh: E-selectin induction blockers in HUVEC – imaging, immunofluorescence, high content, primary screen; HUVEC TNFa-induced E-selectin immunofluorescence; inhibition, % at 2 µM; actives 0.71% (n = 120,000); AID 1246, 2008;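 active = inhibition above the batch mean plus 3 SD, and confirmed as a hit on visual image review, cut at about 43% in these data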;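 note: 0% = TNF-stimulated DMSO wells and 100% = unstimulated control wells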
* = called active by the depositor. Hits are enriched below; roughly 22% of the tested compounds scored in any of these assays.

Results for COc1cccc(CC2CC(=O)N(CCc3ccc4c(c3)OCO4)C2=O)c1 (stereo not drawn) ?
F-actin modifier: 2; CYP2C9 act: 0.5; CYP2C19 inh: 96*; CYP2C19 activ: 0; CYP2C9 inhib: 47; E-sel TNF inh: 7

What do the screens show for `O=S(=O)(NC1CC2CCC1C2)c1ccc2c(c1)OCCO2` (stereo not drawn)?
CYP2C9 act: 0.2; CYP2C19 inh: 97*; CYP2C19 activ: 0; CYP2C9 inhib: 78*; E-sel TNF inh: -15

Results for COc1cccc(C2NC(=S)NC(C)=C2C(=O)c2ccccc2)c1OC (stereo not drawn) ?
E-sel TNF inh: -43

How did Cc1c(C#N)c2ccccc2n1CC(=O)N1CCCC1 do in these assays?
F-actin modifier: 38; CYP2C9 act: 1.1; CYP2C19 inh: -6; CYP2C19 activ: 1.1; CYP2C9 inhib: -8; E-sel TNF inh: -7

What do the screens show for `Fc1ccc(-c2nnc(SCc3ncc(-c4ccccc4)o3)n2CC2CCCO2)cc1` (stereo not drawn)?
F-actin modifier: 32; CYP2C9 act: 1.1; CYP2C19 inh: 11; CYP2C19 activ: 0.9; CYP2C9 inhib: -11

Results for CC(C)(C)c1csc(NC(=O)CSc2nc3ccccc3c(=O)[nH]2)n1 ?
F-actin modifier: 15; CYP2C9 act: 0.1; CYP2C19 inh: 67*; CYP2C19 activ: 0.3; CYP2C9 inhib: 94*; E-sel TNF inh: -16

How did O=C(Nc1cccnc1)c1ccc(CN2CCc3ccccc3C2)cc1 do in these assays?
F-actin modifier: -1; CYP2C9 act: 0.8; CYP2C19 inh: 8; CYP2C19 activ: 0.9; CYP2C9 inhib: 16

Results for O=C(Cc1ccc(-n2cnnn2)cc1)NC12CC3CC(CC(C3)C1)C2 ?
F-actin modifier: -5; CYP2C9 act: 0.8; CYP2C19 inh: 5; CYP2C19 activ: 0.9; CYP2C9 inhib: 25; E-sel TNF inh: -6

How did O=c1c2[nH]c3ccccc3c2ncn1Cc1ccncc1 do in these assays?
F-actin modifier: 9; CYP2C9 act: 0.5; CYP2C19 inh: 38; CYP2C19 activ: 0.6; CYP2C9 inhib: 45; E-sel TNF inh: 10

Results for O=C(CCC(=O)N(Cc1ccco1)C(C(=O)NC1CCCC1)c1ccncc1)Nc1cccnc1 (stereo not drawn) ?
F-actin modifier: 9; CYP2C9 act: 0.4; CYP2C19 inh: 75*; CYP2C19 activ: 0.3; CYP2C9 inhib: 61*; E-sel TNF inh: 0

What do the screens show for `Cc1ccc(N(CC(=O)NCc2ccncc2)S(C)(=O)=O)cc1Cl`?
F-actin modifier: -17; CYP2C9 act: 0.1; CYP2C19 inh: 99*; CYP2C19 activ: 0; CYP2C9 inhib: 89*; E-sel TNF inh: -59

How did Cc1cnc(C(=O)OCC(=O)Nc2oc(-c3ccccc3)c(-c3ccccc3)c2C#N)cn1 do in these assays?
F-actin modifier: -12; CYP2C9 act: 0.4; CYP2C19 inh: 10; CYP2C19 activ: 0.9; CYP2C9 inhib: 62*

Results for C=CCc1ccc(OCCCCOc2ccc(C(=O)O)cc2)c(OC)c1 ?
E-sel TNF inh: -11

Results for CC(=O)c1c(C)[nH]c(C(=O)NCc2ccccc2Cl)c1C ?
E-sel TNF inh: -31

What do the screens show for `COc1ccc(S(=O)(=O)N2CCC(C(=O)Nc3cccc(Cl)c3)CC2)cc1OC`?
F-actin modifier: -29; CYP2C9 act: 1.1; CYP2C19 inh: 53*; CYP2C19 activ: 0.5; CYP2C9 inhib: -9; E-sel TNF inh: 11

How did CCn1c(=O)cc(SCC(=O)N2CCCCC2)c2ccccc21 do in these assays?
F-actin modifier: -45; CYP2C9 act: 1.8; CYP2C19 inh: 7; CYP2C19 activ: 0.9; CYP2C9 inhib: -78; E-sel TNF inh: -11

How did Cc1cc(C)c(C#N)c(Oc2ccc(F)cc2)n1 do in these assays?
F-actin modifier: -16; CYP2C9 act: 0.9; CYP2C19 inh: 13; CYP2C19 activ: 0.9; CYP2C9 inhib: 13; E-sel TNF inh: -9

Results for Cc1c(NC(N)=O)c(=O)n(-c2ccccc2)n1C ?
E-sel TNF inh: 18

Bioassay records as filed in PubChem BioAssay.
